TGFb SMAD3 inh – inhibitors of TGF-b signaling | Potency, µM (top dose mostly 46.1 µM), for inactives: at the highest dose activity, negative = inhibition, hits mostly inhibitors | actives 1.2% (n = 410,000) | HepG2 CAGA-GFP TGF-b/SMAD3 reporter, GFP fluorescence, 18 h; TGF-beta stimulated, 500 pg/mL final; note: % is set by controls: 0 for no effect and ±100 for the full control effect; nearly all actives have a fitted effect of over 65% in size
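HEPG2 CAGA-GFP reporter cells (1000/well, DMEM with 1% FBS) received compounds, then recombinant TGF-beta at 500 pg/mL final for 18 hours at 37 degrees C. Per-cell GFP summed per well was normalised to unstimulated and stimulated DMSO controls before curve fitting.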
DT40 TDP1 no CPT – qHTS for Inhibitors of human tyrosyl-DNA phosphodiesterase 1 (TDP1): qHTS in cells in absence of CPT | DT40 Tdp1-/- hTDP1 cells, no CPT, ATP luminescence, 48 h | Potency, µM (titrated, usually from 46.2 µM), for the others: at the top dose activity change, negative = growth inhibition, hits mostly inhibitors | actives 15% (n = 420,000) | AID 686978, 2013; note: % is set by controls: 0 for no effect and ±100 for the full control effect; nearly all actives have a fitted effect of over 55% in size
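Compound effects on proliferation are scored in DT40 Tdp1-/-;hTDP1 cells in the absence of CPT. ATP levels (CellTiter-Glo luminescence) are recorded after a ≥48 hr, 37 °C incubation.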
TDP1 cell CPT – growth inhibition of DT40 Tdp1-/-;hTDP1 cells with camptothecin (screen for TDP1 inhibitors); chicken DT40 Tdp1-/-;hTDP1 cells + 20 nM CPT, ATP luminescence, 48 h; Potency, µM (series often up to 46.2 µM), for the others: at the top dose activity change, negative = growth inhibition, actives largely listed as inhibitors; actives 12% (n = 420,000); note: % is set by controls: 0 for no effect and ±100 for the full control effect; nearly all actives have a fitted effect of over 55% in size
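Chicken DT40 Tdp1-/- cells stably complemented with human TDP1 were seeded at 400 cells/well in medium containing 20 nM camptothecin, exposed to pin-transferred compounds, and grown at 37 °C for at least 48 hr. Viability was read as ATP luminescence.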
HepG2 viability – kills HepG2 cells in TGF-b inhibitor counter-screen. HepG2 CAGA-GFP viability, ATP luminescence, 18 h. Potency, µM (highest dose often 46.1 µM), inactives show at the highest dose activity change, negative = cytotoxicity, most hits filed as cytotoxic. actives 0.76% (n = 410,000)
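CellTiter-Glo luminescence gave cytotoxicity after 18 hours at 37 degrees C. The cells were HepG2 CAGA-GFP in 1% FBS DMEM, stimulated with 500 pg/mL TGF-beta after compound addition. %Activity was normalised to no-cell wells (complete cell-killing) and DMSO (no toxicity), and curves were fitted and classified.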
ATXN2 expr inh – inhibitors of ATXN2 expression; AID 1745845; actives 0.72% (n = 360,000); HEK-293 ATXN2-luciferase reporter, luminescence, 24 h; Potency, µM (series often up to 57 µM), for the others: top-dose activity change, negative = inhibition, actives largely listed as inhibitors; note: % is set by controls: 0 for no effect and ±100 for the full control effect; nearly all actives have a fitted effect of over 55% in size
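qHTS (up to 57 uM final) was run with 24 h compound exposure of reporter cells at 37 °C. Each well was multiplexed: SteadyGlo luminescence measured ATXN2-luciferase expression after a fluorogenic Gly-Phe-AFC viability readout (25 uM final).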
ATXN viability – cell viability loss in ATXN counter-screen; S2 cells (HEK-293 line with an ATXN2-luciferase reporter) viability, CellTiter-Fluor protease fluorescence, 24 h; Potency, µM (top dose mostly 56.7 µM), hits mostly cytotoxic; actives 0.49% (n = 400,000); note: nearly all actives have a fitted effect of over 40% in size
Active calls of the source: *; i = inactive; ? = inconclusive; nt = no result given; ! = not confirmed by another sample; [ ] = dose if it differs, or a comment. Only some compounds are listed: those with a hit (about 17% of all), similar ones and a draw of the others. Calls come from the whole dose curve; as a rule, active = well fitted curve in the direction sought with a large enough effect; inconclusive = small, poorly fitted or top-dose-only effect, or another doubt; inactive = no such curve, though single readings can be large; an effect the other way counts as inactive or inconclusive. Potency is the fitted concentration of half-maximal effect.

SMILES	TGFb SMAD3 inh	DT40 TDP1 no CPT	TDP1 cell CPT	HepG2 viability	ATXN2 expr inh	ATXN viability
Cc1ccc(CN2C3=NCCN3c3ccccc32)cc1	-2%	?	?	4%	-18%	i
CCOc1cc(CN2CCN(c3cccc(C(F)(F)F)c3)CC2)ccc1OC	?	16µM*	?	-30%	-14%	i
O=C(CSc1cn(CC(=O)N2CCCCC2)c2ccccc12)Nc1ccccc1	-10%	?	-3%	-9%	7%	i
Clc1nc(NCc2ccco2)c2[nH]cnc2n1	19%	?	-3%	2%	nt	nt
COC(=O)C1=C(C)Nc2nc(-c3ccccc3)nn2C1c1ccc(C)o1 (centres undefined)	12%	?	?	-1%	17%	i
Cc1cccc(Nc2nc(-c3ccc(F)cc3)cs2)n1	0%	?	12µM*	-15%	?	?
CCCn1c(-c2cccc([N+](=O)[O-])c2)nc2c1c(=O)[nH]c(=O)n2Cc1ccccc1	0%	16µM*	21µM*	-25%	-6%	i
COc1cc2ccccc2cc1C(=O)Nc1ccc(N2CCN(C)CC2)cc1	-14%	?	?	13µM*	nt	nt
CCn1c(=O)c2sccc2n2c(CCCC(=O)NCc3cccnc3)nnc12	-4%	0%	20%	-10%	nt	i
CC1CCCCN1C(=O)c1cc(Cl)ccc1[N+](=O)[O-] (centres undefined)	-1%	?	?	13%	-6%	i
O=C(N[C@H](CO)[C@H](O)c1ccc([N+](=O)[O-])cc1)C(Cl)Cl	1%	11µM*	7.5µM*!	-2%	0%	i
NNC(=O)COc1cccc(Oc2ccccc2)c1	-5%	18µM*	?	2%	-16%	i
C[C@@H]1CCCCO[C@H](CN(C)S(=O)(=O)c2ccccc2)[C@@H](C)CN([C@H](C)CO)C(=O)c2cc(NC(=O)Cc3ccccc3)ccc2O1	19%	?	21µM*	-16%	2%	i
CCCCCCCCn1c(=O)c(C(=O)OCC)c(O)c2ccccc21	13%	?	?	-6%	-7%	i
CC(=O)Nc1ccc(-c2ccnc3c2CC(C)(C(=O)Nc2ccc(Cl)cc2)O3)cc1 (centres undefined)	-7%	-24%	?	-10%	?	i
O=C(Nc1ccc(Cl)cc1)Nc1ccccc1Sc1ncc([N+](=O)[O-])s1	?	6.5µM*	6.5µM*	-58%	?	?
CN(CCOc1ccccc1)S(=O)(=O)c1ccc2oc3ccccc3c2c1	-48%	23µM*	?	-5%	-5%	i
Cc1cccc2sc(NC(=O)c3ccc(NS(=O)(=O)c4cccs4)cc3)nc12	-18%	-29%	?	-13%	7%	i
CCOC(=O)c1c(C)[nH]c(C)c1S(=O)(=O)N1CCC(C(=O)N2CCN(c3ccc(F)cc3)CC2)CC1	-8%	-21%	-26%	-35%	-9%	i
CCc1ccc(NC(=O)CSc2nc3c(oc4ccccc43)c(=O)n2-c2cccc(C)c2)cc1	2%	?	?	1%	2%	i
COc1ccc(-c2nnc(SCc3csc(N)n3)n2C)cc1	7%	-7%	-15%	10%	27%	i
Cc1cc(C)cc(N2CCN(C(=O)N3CCOCC3)CC2)c1	-4%	-13%	-10%	-10%	-4%	i
COc1ccc(N2CCN(Cc3nc4c(c(=O)[nH]c(=O)n4C)n3Cc3ccccc3)CC2)cc1	0%	-9%	1%	-25%	nt	nt
O=C(N/N=C\c1cccs1)c1ccccc1-n1cccc1	8%	-17%	3%	0%	-10%	i
COc1cc2nc(N3CCN(C)CC3)nc(NC3CCN(Cc4ccccc4)CC3)c2cc1OC	nt	11µM*	11µM*	nt	nt	nt
SMILES	TGFb SMAD3 inh	DT40 TDP1 no CPT	TDP1 cell CPT	HepG2 viability	ATXN2 expr inh	ATXN viability
COc1cc(OC)c(OC)cc1/C=C/c1ccnc2ccccc12	?	16µM*	13µM*	-29%	-26%	i
O=[N+]([O-])c1ccc(Cl)c(/C=N/n2c(COc3ccccc3)n[nH]c2=S)c1	-19%	21µM*	18µM*	-6%	2%	i
O=C(CN1CCN(c2ccccn2)CC1)Nc1ccc([N+](=O)[O-])cc1C(=O)Nc1ccccc1F	?	7.3µM*	23µM*	-29%	-24%	i
COc1ccccc1NC(=O)C1=C(C)Nc2nc(SCc3ccccc3)nn2C1c1cccc(O)c1 (centres undefined)	?	23µM*	?	-19%	?	nt
NC(CCc1ccccc1)c1csc(Nc2ccc(C(F)(F)F)cn2)n1 (centres undefined)	?	?	21µM*	-96%	?	?
O=C1CC(c2ccccc2)Cc2[nH]c(=O)c(-c3nc(-c4ccc(F)cc4)cs3)cc21 (centres undefined)	?	3.3µM*	5.2µM*	2%	nt	nt
Cc1cccc(C(=O)N[C@H](C(=O)Nc2ncc(C)s2)C(C)C)c1	11µM*	?	?	7%	8.4µM*	i
Cc1cc(C)c(OCC(=O)OCC(=O)NCc2ccco2)c(C)c1	-2%	-7%	-4%	-3%	nt	i
CCc1ccc(NC(=O)c2cc(S(=O)(=O)N3CCCC3)c[nH]2)cc1	-22%	23µM*	?	-17%	-23%	i
CCOC(=O)c1ccc(NC(=O)c2ccc3c(c2)C(=O)N(CC2CCCO2)C3=O)cc1 (centres undefined)	-20%	18µM*	?	6%	-10%	i
C=CCOC(=O)C1=C(C)OC(N)=C(C#N)C1c1ccccc1F (centres undefined)	-21%	?	?	-17%	-1%	i
COc1cc(/C=N/NC(=S)Nc2cccc(S(=O)(=O)N(C)C)c2)ccc1O	3%	18µM*	?	9%	30%	i
Cc1ccc(S(=O)(=O)c2nnn3c2nc(NC2CCCCC2)c2sccc23)cc1C	nt	?	?	-19%	nt	nt
OC(COCc1cccs1)CN1CCN(c2cccc(C(F)(F)F)c2)CC1 (centres undefined)	?	21µM*	18µM*	-42%	0%	i
O=C1NC(C(=O)O)=CC(c2cccc(Cl)c2Cl)N1 (centres undefined)	7%	0%	2%	3%	2%	i
CC(C)(C)NC(=O)C1Cc2ccccc2CN1C(=O)Nc1ccccc1Cl (centres undefined)	4%	-18%	-16%	-2%	-9%	i
